Drawing on PubChem BioAssay (Tox21), this text covers viability change, negative = cytotoxic, Potency and activity change, negative = cytotoxicity for 39 compounds.

Inconclusive results are not listed. Where a call stands in place of a potency, no number is given. Activity calls are given as the source filed them. The call rests on the fitted dose curve; in most records, active means well fitted cell-killing curve with a large enough effect in the repeat runs; inconclusive means weak or mixed curves, or effect the other way; inactive means flat fitted curve, though single readings scatter.

The first assay in a line: cAMP Responsive Elements (CRE) small molecule antagonists, cell-based qHTS assay: qHTS cell viability counter screen (AID 2060913). Further: nearly all actives have a fitted effect of over 40% in size. As to conditions: CRE-bla HEK293T viability, CellTiter-Glo luminescence, 5 h; series mostly up to 92.4 µM. The gist of the method:
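Cytotoxicity counter screen multiplexed with the CRE-bla antagonist read: HEK293T cells in DMEM with dialyzed FBS and 25 mM HEPES were treated 3 hrs under 0.25 uM final NKH477, then viability measured by CellTiter-Glo luminescence.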
Background: qHTS replaces the single test concentration by a dilution series.
As for `C=C/C=C/C=C/CCCCC`, the viability change, negative = cytotoxic was -0.548% [at 18.9 µM] (inactive).

On to `O=C(O)C1=NN(c2ccc(S(=O)(=O)O)cc2)C(=O)C1`, for which the Potency entry was “inactive”.

As for `CSc1ccc(O)cc1C`, the Potency entry was “inactive”.

Regarding `Cc1cccc(C)c1C`, the Potency entry was “inactive”.

With `OCCC1CCCCN1` (stereo not drawn), the Potency entry is “inactive”.

In the case of `CC(=O)Nc1ccc(C)cc1C`, the Potency entry was “inactive”.

Regarding `CCCCOCC(C)O` (stereo not drawn), the Potency entry was “inactive”.

Consider `CC1=C(/C=C/C(C)=C/C=C/C(C)=C/C(=O)Nc2ccc(O)cc2)C(C)(C)CCC1`, for which the Potency entry was “inactive”.

Take `CC(C)C(=O)Nc1cccc(C(F)(F)F)c1`: the Potency result is “inactive”.

`O[C@@H](CNC[C@H](O)[C@H]1CCc2cc(F)ccc2O1)[C@@H]1CCc2cc(F)ccc2O1`: the Potency result is “inactive”.

Turning to `CCC(=O)Nc1cccc(N)c1`, the Potency entry was “inactive”.

Take `CCOC(=O)c1ccccc1C`: the Potency entry is “inactive”.

As for `CCOC(=O)CC(CC(=O)OCC)(OC(C)=O)C(=O)OCC`, the Potency entry is “inactive”.

Take `CN(C)CCOC(=O)C(c1ccccc1)C1(O)CCCC1` (stereo not drawn): the Potency entry is “inactive”.

`CCN(CC)CCCN(c1ccccc1)C1Cc2ccccc2C1`: the Potency result is “inactive”.

For the compound `OC[C@@H](O)[C@H](O)[C@H](O)[C@@H](O)CO`, the Potency entry is “inactive”.

As to `CC(CCC(=O)O)C(=O)O` (stereo not drawn), the Potency result was “inactive”.

Consider `O=S(=O)(O)CCS`, for which the Potency result was “inactive”.

For the compound `Brc1ccc(-c2ccccc2)cc1`, the Potency result was “inactive”.

For the compound `O=C1CCCCCCCCCCCCCCCO1`, the Potency result is “inactive”.

As to `O=[N+]([O-])c1cccc(S(=O)(=O)O)c1`, the Potency entry is “inactive”.

Take `CC(C)=CCC/C(C)=C\CO`: the Potency entry is “inactive”.

In the case of `CCOC(C)=O`, the Potency entry is “inactive”.

Consider `COC(C)OC`, for which the Potency result was “inactive”.

On to `O=S1OCCO1`, for which the Potency result was “inactive”.

Turning to `CNC(=O)CN(CCN(CCN(CC(=O)[O-])CC(=O)NC)CC(=O)[O-])CC(=O)[O-].O.[Gd+3]`, the Potency result is “inactive”.

Regarding `CCCCCO`, the Potency entry was “inactive”.

For `CCCCCCCCCCCCCCCCC(=O)O`, the Potency result is “inactive”.

Take `Nc1cc(Cl)cc(S(=O)(=O)O)c1O`: the Potency result is “inactive”.

With `CCc1oc2ccccc2c1C(=O)c1cc(I)c(O)c(I)c1`, the Potency entry is “inactive”.

For the compound `CC(=O)c1c(C)cc(C(C)(C)C)cc1C`, the Potency entry was “inactive”.

On to `CC(C)CCC(=O)CCC(C)C`, for which the Potency entry is “inactive”.

Consider `Cc1ccc(C)c(C)c1`, for which the Potency entry was “inactive”.

Consider `C[Si](C)(C)Cl`, for which the Potency result was “inactive”.

Turning to `O=C(OC1C[C@H]2CC[C@@H](C1)[N+]21CCCC1)C(O)(c1ccccc1)c1ccccc1` (stereo partly drawn), the Potency entry is “inactive”.

Consider `O=C1CC[C@H](C(=O)N2CCCCC2)N1`, for which the Potency entry was “inactive”.

For `Nc1cc(Cl)c(N)c(Cl)c1`, the Potency result was “inactive”.

With `Cc1cccc(C(C)(C)C)c1O`, the Potency entry was “inactive”.

As to `CCCCCCCCCCCCCO`, the Potency result is “inactive”.

A further assay in a line: cAMP Responsive Elements (CRE) small molecule agonists, cell-based qHTS assay: qHTS cell viability counter screen (AID 2060914). Further: potency means the concentration at half of the fitted maximal effect.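 Further: viability read after 3 h of compound exposure; nearly all actives have a fitted effect of over 50% in size.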 As to conditions: CRE-bla HEK293T viability, CellTiter-Glo luminescence, 5 h; series mostly up to 92.4 µM. The gist of the method:
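Cells are seeded and incubated 18 h, treated with compounds in DMSO for 3 h, read for the bla reporter, then given CellTiter-Glo; luminescence is measured after 30 min at room temperature.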
Consider `C=C/C=C/C=C/CCCCC`, for which the activity change, negative = cytotoxicity is -22.6% [at 18.9 µM] (inactive).

Regarding `O=C(O)C1=NN(c2ccc(S(=O)(=O)O)cc2)C(=O)C1`, the Potency entry was “inactive”.

As to `CSc1ccc(O)cc1C`, the Potency result is “inactive”.

For the compound `Cc1cccc(C)c1C`, the Potency result is “inactive”.

As to `OCCC1CCCCN1` (stereo not drawn), the Potency result is “inactive”.

Turning to `CC(=O)Nc1ccc(C)cc1C`, the Potency result is “inactive”.

For the compound `CCCCOCC(C)O` (stereo not drawn), the Potency entry was “inactive”.

As to `CC1=C(/C=C/C(C)=C/C=C/C(C)=C/C(=O)Nc2ccc(O)cc2)C(C)(C)CCC1`, the Potency entry was “inactive”.

Regarding `CC(C)C(=O)Nc1cccc(C(F)(F)F)c1`, the Potency entry is “inactive”.

For `O[C@@H](CNC[C@H](O)[C@H]1CCc2cc(F)ccc2O1)[C@@H]1CCc2cc(F)ccc2O1`, the Potency result was “inactive”.

Consider `CCC(=O)Nc1cccc(N)c1`, for which the Potency result is “inactive”.

With `CCOC(=O)c1ccccc1C`, the Potency result is “inactive”.

For `CCOC(=O)CC(CC(=O)OCC)(OC(C)=O)C(=O)OCC`, the Potency entry was “inactive”.

Regarding `CN(C)CCOC(=O)C(c1ccccc1)C1(O)CCCC1` (stereo not drawn), the Potency result was “inactive”.

`CCN(CC)CCCN(c1ccccc1)C1Cc2ccccc2C1`: the Potency entry is “inactive”.

As for `OC[C@@H](O)[C@H](O)[C@H](O)[C@@H](O)CO`, the Potency entry is “inactive”.

In the case of `CC(CCC(=O)O)C(=O)O` (stereo not drawn), the Potency result was “inactive”.

In the case of `O=S(=O)(O)CCS`, the Potency entry is “inactive”.

`Brc1ccc(-c2ccccc2)cc1`: the Potency entry was “inactive”.

As for `O=C1CCCCCCCCCCCCCCCO1`, the Potency entry is “inactive”.

For the compound `O=[N+]([O-])c1cccc(S(=O)(=O)O)c1`, the Potency entry is “inactive”.

For the compound `CC(C)=CCC/C(C)=C\CO`, the Potency entry is “inactive”.

For `CCOC(C)=O`, the Potency was 24.5 µM (active).

For `COC(C)OC`, the Potency result is “inactive”.

Take `O=S1OCCO1`: the Potency result is “inactive”.

Take `CNC(=O)CN(CCN(CCN(CC(=O)[O-])CC(=O)NC)CC(=O)[O-])CC(=O)[O-].O.[Gd+3]`: the Potency entry is “inactive”.

As to `CCCCCO`, the Potency entry was “inactive”.

Consider `CCCCCCCCCCCCCCCCC(=O)O`, for which the Potency entry was “inactive”.

With `Nc1cc(Cl)cc(S(=O)(=O)O)c1O`, the Potency result is “inactive”.

For `CCc1oc2ccccc2c1C(=O)c1cc(I)c(O)c(I)c1`, the Potency result was “inactive”.

For the compound `CC(=O)c1c(C)cc(C(C)(C)C)cc1C`, the Potency result is “inactive”.

For `CC(C)CCC(=O)CCC(C)C`, the Potency result was “inactive”.

Take `Cc1ccc(C)c(C)c1`: the Potency entry was “inactive”.

For the compound `C[Si](C)(C)Cl`, the Potency result was “inactive”.

With `O=C(OC1C[C@H]2CC[C@@H](C1)[N+]21CCCC1)C(O)(c1ccccc1)c1ccccc1` (stereo partly drawn), the Potency result was “inactive”.

`O=C1CC[C@H](C(=O)N2CCCCC2)N1`: the Potency entry was “inactive”.

Take `Nc1cc(Cl)c(N)c(Cl)c1`: the Potency entry was “inactive”.

In the case of `Cc1cccc(C(C)(C)C)c1O`, the Potency result was “inactive”.

As for `CCCCCCCCCCCCCO`, the Potency result was “inactive”.
